# Assay results reported in paper doi:10.1101/2024.03.05.583629.
# Biological target: pT7_6His-AlfaTag-HOXD13 (human, UniProt P35453 263-343)
# Test: PADIT-seq
# Settings: dsDNA, one strand shown
# Sequence of pT7_6His-AlfaTag-HOXD13 (P35453 263-343): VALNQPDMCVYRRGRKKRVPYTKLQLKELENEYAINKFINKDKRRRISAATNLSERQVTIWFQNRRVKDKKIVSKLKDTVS
row,Sequence,binding signal [log2FC]
1,CTCGAGGATATCAAGATCTGGCCTCGGCTCCATAAAAGGAACCTCTAGCTAGCCGACTCACTATAGGGATAATCGCCCTGAGCAAAGACC,2.64 ± 0.0916
2,CTCGAGGATATCAAGATCTGGCCTCGGCGCGATGGCGGGAACCTCTAGCTAGCCGACTCACTATAGGGATAATCGCCCTGAGCAAAGACC,-0.944 ± 0.133
3,CTCGAGGATATCAAGATCTGGCCTCGGCTTTTTAGATGGAACCTCTAGCTAGCCGACTCACTATAGGGATAATCGCCCTGAGCAAAGACC,0.28 ± 0.11
4,CTCGAGGATATCAAGATCTGGCCTCGGCAGTCTAAAAGGAACCTCTAGCTAGCCGACTCACTATAGGGATAATCGCCCTGAGCAAAGACC,-0.665 ± 0.0999
5,CTCGAGGATATCAAGATCTGGCCTCGGCCTTTTAGCAGGAACCTCTAGCTAGCCGACTCACTATAGGGATAATCGCCCTGAGCAAAGACC,0.506 ± 0.084
6,CTCGAGGATATCAAGATCTGGCCTCGGCCAACTAAAAGGAACCTCTAGCTAGCCGACTCACTATAGGGATAATCGCCCTGAGCAAAGACC,0.0444 ± 0.126
7,CTCGAGGATATCAAGATCTGGCCTCGGCAAGATAAAAGGAACCTCTAGCTAGCCGACTCACTATAGGGATAATCGCCCTGAGCAAAGACC,0.282 ± 0.0917
8,CTCGAGGATATCAAGATCTGGCCTCGGCGTTTTAACTGGAACCTCTAGCTAGCCGACTCACTATAGGGATAATCGCCCTGAGCAAAGACC,1.39 ± 0.0832
9,CTCGAGGATATCAAGATCTGGCCTCGGCGTTTTAGCGGGAACCTCTAGCTAGCCGACTCACTATAGGGATAATCGCCCTGAGCAAAGACC,-0.00405 ± 0.124
10,CTCGAGGATATCAAGATCTGGCCTCGGCACATTAAAAGGAACCTCTAGCTAGCCGACTCACTATAGGGATAATCGCCCTGAGCAAAGACC,2.06 ± 0.09
11,CTCGAGGATATCAAGATCTGGCCTCGGCGCGTTAAAAGGAACCTCTAGCTAGCCGACTCACTATAGGGATAATCGCCCTGAGCAAAGACC,1.22 ± 0.079
12,CTCGAGGATATCAAGATCTGGCCTCGGCAGTATAAAAGGAACCTCTAGCTAGCCGACTCACTATAGGGATAATCGCCCTGAGCAAAGACC,1.92 ± 0.0665
13,CTCGAGGATATCAAGATCTGGCCTCGGCCCAATAAAAGGAACCTCTAGCTAGCCGACTCACTATAGGGATAATCGCCCTGAGCAAAGACC,2.95 ± 0.095
